# The whole screen tested about 39,000 compounds, of which about 3,300 (8.5%) were called active. This is one part of a sample in which actives are shown more often than they occur.
# System: HepG2
# Experiment: cytotoxicity call (relative viability < 0.9)
# Settings: 10 µM
row,Structure (SMILES),cytotoxicity call
1,CC1(C)OC(=O)C2(C(=O)O1)[C@@H](c1ccc(-c3ccc(C(F)(F)F)cc3)cc1)CC(=O)C[C@H]2c1ccccc1,inactive
2,C[C@@H]1CCCCO[C@H](CN(C)Cc2ccncc2)[C@H](C)CN([C@H](C)CO)C(=O)c2cc(NC(=O)c3ccccc3)ccc2O1,inactive
3,C[C@@H]1CCCCO[C@@H](CN(C)Cc2ccc(Cl)c(Cl)c2)[C@@H](C)CN([C@H](C)CO)C(=O)c2cc(NS(=O)(=O)c3ccc(F)cc3)ccc2O1,active
4,Cc1noc(C)c1NC(=O)N(C)C[C@@H]1Oc2ccc(NC(=O)CCCN(C)C)cc2C(=O)N([C@@H](C)CO)C[C@@H]1C,inactive
5,COc1ccc(NC(=O)Nc2ccc3c(c2)C(=O)N([C@H](C)CO)C[C@H](C)[C@@H](CN(C)Cc2ccc4c(c2)OCO4)OCCCC[C@H](C)O3)cc1,inactive
6,CC(/C=C/C(=O)NO)=C\c1ccccc1OCc1cn(-c2cccc(N(S(=O)(=O)c3ccc(C)cc3)S(=O)(=O)c3ccc(C)cc3)c2)nn1,active
7,O=C(N[C@@H](c1ccc(-c2ccccc2)cc1)c1cnccn1)C1CCN(CCCOc2ccccc2)CC1,active
8,C[C@H]1CN([C@@H](C)CO)C(=O)CCCn2cc(nn2)CO[C@@H]1CN(C)Cc1ccc(C(=O)Nc2ccccc2N)cc1,inactive
9,CCC(=O)Nc1cccc([C@@H](CCc2ccc(OC)c(OC)c2)OC(=O)[C@@H]2CCCCN2C(=O)C(=O)C(C)(C)CC)c1,inactive
10,C[C@H](CO)N1C[C@H](C)[C@H](CN(C)Cc2ccc3c(c2)OCCN3C)OCc2cnnn2CCCC1=O,inactive
11,Cc1ccc(S(=O)(=O)N(C)C[C@H]2Oc3ccc(NC(=O)Nc4ccc(C(F)(F)F)cc4)cc3CC(=O)N([C@@H](C)CO)C[C@H]2C)cc1,active
12,C[C@H]1CN([C@@H](C)CO)C(=O)Cc2cc(NC(=O)Nc3ccc(C#N)cc3)ccc2O[C@H]1CN(C)S(=O)(=O)c1ccc(Oc2ccccc2)cc1,inactive
13,CSCC[C@H](NC(=O)[C@H](Cc1ccc(OS(=O)(=O)O)cc1)NC(=O)[C@@H](N)CC(=O)O)C(=O)NCC(=O)N[C@@H](Cc1c[nH]c2ccccc12)C(=O)N[C@@H](CCSC)C(=O)N[C@@H](CC(=O)O)C(=O)N[C@@H](Cc1ccccc1)C(N)=O,active
14,C[C@@H]1CN([C@H](C)CO)C(=O)c2cccc(NS(=O)(=O)c3cccs3)c2O[C@@H]1CN(C)S(=O)(=O)c1ccccc1,inactive
15,C[C@@H]1CN([C@@H](C)CO)C(=O)c2cc(C#CCc3ccccc3)cnc2O[C@H]1CN(C)CC1CCOCC1,inactive
16,O=S1(=O)CO[C@@H](c2ccccc2)CN1,inactive
17,O=C(C[C@H]1C[C@@H]2c3cc(NC(=O)c4ccc5c(c4)OCO5)ccc3O[C@@H]2[C@@H](CO)O1)NCc1ccc(Oc2ccccc2)cc1,active
18,C[C@H](CO)N1C[C@H](C)[C@@H](CN(C)S(=O)(=O)c2cccc(F)c2)Oc2ncc(Br)cc2C1=O,inactive
19,O=C(O)C=CC=Cc1ccccc1,inactive
20,C[C@H](CO)N1C[C@H](C)[C@@H](CN(C)Cc2ccc(C(=O)O)cc2)Oc2ccc(NC(=O)Nc3ccc(C(F)(F)F)cc3)cc2CC1=O,inactive
21,Cc1ccc(S(=O)(=O)Nc2ccc3c(c2)C(=O)N([C@@H](C)CO)C[C@@H](C)[C@@H](CN(C)C(=O)C2CCCCC2)OCCCC[C@H](C)O3)cc1,inactive
22,COc1ccc(S(=O)(=O)N(C)C[C@@H]2Oc3ccc(NS(=O)(=O)c4ccccc4)cc3CC(=O)N([C@H](C)CO)C[C@H]2C)cc1,inactive
23,C[C@H](CO)N1C[C@H](C)[C@@H](CN(C)C(=O)Nc2ccc3c(c2)OCO3)Oc2ncc(-c3cncnc3)cc2C1=O,active
24,CCS(=O)(=O)N1C[C@]2(CN(Cc3cccc(c3)Cl)[C@@H](CO)c3c2c2ccc(cc2n3C)OC)C1,inactive
25,C[C@@H]1CN([C@H](C)CO)C(=O)c2cc(NC(=O)Nc3ccccc3)ccc2O[C@@H](C)CCCCO[C@@H]1CN(C)CC1CCCCC1,inactive
26,C[C@@H]1CN([C@H](C)CO)C(=O)c2cc(NS(=O)(=O)c3cn(C)cn3)ccc2O[C@@H](C)CCCCO[C@H]1CN(C)S(=O)(=O)c1ccc(F)cc1,inactive
27,CCS(=O)(=O)N1CC[C@]2(CC1)CN([C@@H](CO)c1c2c2ccc(cc2n1C)OC)C(=O)Nc1c(noc1C)C,inactive
28,NC(=O)c1cccnc1N1CCN(C(=O)[C@@H]2CC(=O)N(C3CC3)C2)CC1,inactive
29,C[C@H]1CN([C@@H](C)CO)C(=O)c2cc(NC(=O)Nc3ccc(C(F)(F)F)cc3)ccc2O[C@@H]1CN(C)Cc1ccc(C(F)(F)F)cc1,active
30,Cc1ccc(S(=O)(=O)Nc2ccc3c(c2)C(=O)N([C@H](C)CO)C[C@H](C)[C@H](CN(C)Cc2ccc4c(c2)OCO4)OCCCC[C@@H](C)O3)cc1,inactive
